In PubChem BioAssay (NCATS):
Results filed as inconclusive are left out. Calls of active or inactive are those of the source. Unless noted, the call rests on the fitted dose curve; in most records, active means well fitted curve in the direction sought with a large enough effect; inconclusive means small, poorly fitted or top-dose-only effect, or another doubt; inactive means no such curve, though single readings can be large; an effect the other way counts as inactive or inconclusive.

Key:
[1] = Primary qHTS for small molecule stabilizers of the endoplasmic reticulum resident proteome: Secreted ER Calcium Modulated Protein (SERCaMP) assay (AID 1508630); further: on the % scale 0 is the no-effect control and ±100 the full control effect
Outline: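 GLuc-SERCaMP-expressing SH-SY5Y cells, pretreated 16 h with compound, are challenged with thapsigargin to empty ER calcium stores; after 4 h, coelenterazine is added directly to the medium and luminescence is imaged.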

[2] = A High-Content qHTS Against Drug Library for the Identification of Small Molecules that Inhibit DYT1 Early Onset Primary Dystonia-Associated Cell Pathology (AID 1645839; calls by dose curve)
Outline: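 Readout: %pathology, the punctate EGFP-TorsinA distribution from imaging, as the primary channel and cell count as the toxicity counterscreen. HEK293 Flp-In cells expressing delE TorsinA were induced with tetracycline and treated with compound for 48 h.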

[3] = molecular target: Cytochrome P450 2D6 (Homo sapiens) (UniProt P10635); experiment: Cytochrome P450 family 2 subfamily D member 6 (CYP2D6) small molecule antagonists: luciferase biochemical (cell-free) qHTS assay (AID 1645840; active means well fitted curve in the direction sought with a large enough effect in the repeat runs; an effect the other way counts as inactive or inconclusive; further: nearly all actives have a fitted effect of over 55% in size; further: potency means the concentration at half of the fitted maximal effect; on activity change, negative = inhibition: on the % scale 0 is the no-effect control and ±100 the full control effect)
Outline: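 P450-Glo luminescent screen: recombinant CYP2D6 enzyme–proluciferin substrate mix preincubated with compound 10 min at room temperature, then NADPH regeneration added for 1 h at room temperature. Detection reagent added for 20 min; luciferin light read as relative luminescence units.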

[4] = molecular target: Cytochrome P450 3A4 (Homo sapiens) (UniProt P08684); experiment: Cytochrome P450 family 3 subfamily A member 4 (CYP3A4) small molecule antagonists: luciferase qHTS assay (AID 1645841; active means well fitted curve in the direction sought with a large enough effect in the repeat runs; an effect the other way counts as inactive or inconclusive; further: nearly all actives have a fitted effect of over 45% in size)
Outline: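 P450-Glo CYP3A4 enzyme with proluciferin substrate was preincubated with DMSO-dissolved compounds for 10 min at room temperature. NADPH regeneration solution started a 1 h reaction. Detection reagent stopped it, and luminescence was read after 20 min.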

[5] = Primary qHTS for inhibitors of nuclear receptor binding SET domain protein 2 (NSD2) in an isogenic RCH-ACV NSD2 p.E1099K mutant (9B) (AID 1645876); further: nearly all actives have a fitted effect of over 70% in size; on activity change, negative = viability loss: on the % scale 0 is the no-effect control and ±100 the full control effect
[6] = Primary qHTS for inhibitors of nuclear receptor binding SET domain protein 2 (NSD2) in an RCH-ACV wild type WT cells (2C) (AID 1645877); further: nearly all actives have a fitted effect of over 70% in size
[7] = molecular target: Cytochrome P450 2C9 (Homo sapiens) (UniProt P11712); experiment: Cytochrome P450 family 2 subfamily C member 9 (CYP2C9) small molecule antagonists: luciferase biochemical (cell-free) qHTS assay (AID 1645842; active means well fitted curve in the direction sought with a large enough effect in the repeat runs; an effect the other way counts as inactive or inconclusive; further: nearly all actives have a fitted effect of over 55% in size; further: potency means the concentration at half of the fitted maximal effect)
Outline: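 Luminescence, after 20 min with luciferin detection reagent, reflected CYP2C9 turnover during a 1 h NADPH-driven reaction at 37C. Enzyme-substrate mix contained 0.4% bovine serum albumin and was preincubated with compound 10 min at room temperature.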

[8] = molecular target: Papain (Carica papaya) (UniProt P00784); experiment: Primary qHTS assay for inhibitors of the protease papain (AID 1645873);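 further: papain turnover of Z-FR-AMC read as the AMC fluorescence gain over 10 min; on the % scale 0 is the no-effect control and ±100 the full control effect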
[9] = molecular target: Catechol O-methyltransferase (Homo sapiens) (UniProt P21964); experiment: Confirmatory Screen for Target Class Profiling of Small Molecule Inhibitors of Methyltransferases (AID 1745852; calls by dose curve); details: MTase-Glo luminescence, SAH detection, recombinant enzyme; measured here: COMT max response; stronger effect = lower value
[10] = molecular target: Guanidinoacetate N-methyltransferase (Homo sapiens) (UniProt Q14353); experiment: as above; details: MTase-Glo luminescence, SAH detection, recombinant enzyme; at 57.3 µM (top of the series)
[11] = molecular target: Nicotinamide N-methyltransferase (Homo sapiens) (UniProt P40261); experiment: as above; details: MTase-Glo luminescence, SAH detection, recombinant enzyme; measured here: NNMT max response; stronger effect = lower value
[12] = molecular target: Phenylethanolamine N-methyltransferase (Homo sapiens) (UniProt P11086); experiment: as above; details: MTase-Glo luminescence, SAH detection, recombinant enzyme; measured here: PNMT max response; stronger effect = lower value
[13] = molecular target: N-terminal Xaa-Pro-Lys N-methyltransferase 1 (Homo sapiens) (UniProt Q9BV86); experiment: Confirmatory qHTS for Inhibitors of N-terminal methyltransferase 1 (NTMT1): MTaseGlo Assay (AID 1645874); details: NTMT1 enzyme, MTase-Glo SAH luminescence; further: potency means the concentration at half of the fitted maximal effect; nearly all actives have a fitted effect of over 65% in size
Outline: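 Luminescent MTase-Glo read-out of SAH. 125 nM NTMT1, 100 uM SAM, 1 uM SPKRIA substrate, 30 min RT reaction after 15 min compound preincubation. Normalized to no-enzyme and DMSO controls; Hill fit.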

Cytochrome P450 3A4 (Homo sapiens), sequence (P08684 whole entry, looked up): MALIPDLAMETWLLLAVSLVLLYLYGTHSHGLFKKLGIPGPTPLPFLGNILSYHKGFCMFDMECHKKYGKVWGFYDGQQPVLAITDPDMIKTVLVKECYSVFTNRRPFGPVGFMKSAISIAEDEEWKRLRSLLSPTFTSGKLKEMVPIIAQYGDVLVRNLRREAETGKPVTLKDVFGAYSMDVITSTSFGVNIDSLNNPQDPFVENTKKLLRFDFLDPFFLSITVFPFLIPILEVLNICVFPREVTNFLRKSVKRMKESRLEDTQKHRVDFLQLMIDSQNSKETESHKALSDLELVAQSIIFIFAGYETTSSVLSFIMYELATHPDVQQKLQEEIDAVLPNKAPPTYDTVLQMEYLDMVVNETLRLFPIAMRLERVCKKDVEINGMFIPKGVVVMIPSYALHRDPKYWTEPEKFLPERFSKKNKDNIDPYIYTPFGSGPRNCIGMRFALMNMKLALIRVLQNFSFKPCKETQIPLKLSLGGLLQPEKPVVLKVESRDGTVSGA
Cytochrome P450 2D6 (Homo sapiens), sequence (P10635 whole entry, looked up): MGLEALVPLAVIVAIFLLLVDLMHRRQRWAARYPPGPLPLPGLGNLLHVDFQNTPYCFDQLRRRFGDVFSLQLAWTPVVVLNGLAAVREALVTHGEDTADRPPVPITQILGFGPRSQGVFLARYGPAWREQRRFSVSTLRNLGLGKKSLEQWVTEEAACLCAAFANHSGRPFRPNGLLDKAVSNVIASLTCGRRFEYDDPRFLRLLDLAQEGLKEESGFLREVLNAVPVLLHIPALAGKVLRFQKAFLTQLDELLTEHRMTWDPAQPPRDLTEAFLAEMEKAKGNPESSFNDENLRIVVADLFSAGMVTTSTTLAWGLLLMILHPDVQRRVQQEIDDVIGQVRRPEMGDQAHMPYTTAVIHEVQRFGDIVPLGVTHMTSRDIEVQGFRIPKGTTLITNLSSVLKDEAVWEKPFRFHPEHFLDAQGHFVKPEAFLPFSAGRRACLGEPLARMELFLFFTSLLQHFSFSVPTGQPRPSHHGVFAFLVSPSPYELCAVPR
Cytochrome P450 2C9 (Homo sapiens), sequence (P11712 whole entry, looked up): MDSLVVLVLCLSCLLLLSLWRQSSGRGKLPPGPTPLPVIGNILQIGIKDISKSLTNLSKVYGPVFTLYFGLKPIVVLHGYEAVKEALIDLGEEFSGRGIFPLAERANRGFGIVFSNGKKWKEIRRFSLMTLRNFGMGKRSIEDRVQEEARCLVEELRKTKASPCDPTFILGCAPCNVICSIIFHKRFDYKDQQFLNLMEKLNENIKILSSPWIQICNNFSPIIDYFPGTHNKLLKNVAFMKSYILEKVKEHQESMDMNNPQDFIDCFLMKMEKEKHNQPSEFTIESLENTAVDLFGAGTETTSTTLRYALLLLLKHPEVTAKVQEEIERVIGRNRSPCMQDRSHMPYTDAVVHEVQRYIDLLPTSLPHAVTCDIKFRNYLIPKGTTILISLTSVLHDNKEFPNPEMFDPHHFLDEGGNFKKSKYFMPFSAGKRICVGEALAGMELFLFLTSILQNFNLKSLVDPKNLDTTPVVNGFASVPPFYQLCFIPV
Papain (Carica papaya), sequence (P00784 whole entry, looked up): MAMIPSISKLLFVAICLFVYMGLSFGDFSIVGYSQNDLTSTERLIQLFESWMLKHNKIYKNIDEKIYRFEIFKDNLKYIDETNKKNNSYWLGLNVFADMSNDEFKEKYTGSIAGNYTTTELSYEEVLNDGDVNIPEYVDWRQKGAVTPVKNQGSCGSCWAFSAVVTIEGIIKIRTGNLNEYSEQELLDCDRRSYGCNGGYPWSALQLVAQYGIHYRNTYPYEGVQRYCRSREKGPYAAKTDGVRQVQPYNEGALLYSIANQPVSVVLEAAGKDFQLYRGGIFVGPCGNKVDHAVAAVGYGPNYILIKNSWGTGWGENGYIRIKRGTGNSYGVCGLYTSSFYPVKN
N-terminal Xaa-Pro-Lys N-methyltransferase 1 (Homo sapiens), sequence (Q9BV86 whole entry, looked up): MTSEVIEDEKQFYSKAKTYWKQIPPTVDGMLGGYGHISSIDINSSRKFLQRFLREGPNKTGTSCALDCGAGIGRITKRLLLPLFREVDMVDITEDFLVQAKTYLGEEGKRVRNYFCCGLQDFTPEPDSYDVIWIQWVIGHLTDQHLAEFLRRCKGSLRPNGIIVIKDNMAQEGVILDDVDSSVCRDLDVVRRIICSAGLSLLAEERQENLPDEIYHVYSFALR
Phenylethanolamine N-methyltransferase (Homo sapiens), sequence (P11086 whole entry, looked up): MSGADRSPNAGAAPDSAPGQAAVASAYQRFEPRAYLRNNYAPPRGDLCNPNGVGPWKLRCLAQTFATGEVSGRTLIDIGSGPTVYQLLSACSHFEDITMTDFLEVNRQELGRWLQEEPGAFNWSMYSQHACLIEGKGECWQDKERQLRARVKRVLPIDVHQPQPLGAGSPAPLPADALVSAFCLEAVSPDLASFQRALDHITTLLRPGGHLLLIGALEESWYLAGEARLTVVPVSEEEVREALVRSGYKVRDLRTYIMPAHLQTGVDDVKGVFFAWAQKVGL
Catechol O-methyltransferase (Homo sapiens), sequence (P21964 whole entry, looked up): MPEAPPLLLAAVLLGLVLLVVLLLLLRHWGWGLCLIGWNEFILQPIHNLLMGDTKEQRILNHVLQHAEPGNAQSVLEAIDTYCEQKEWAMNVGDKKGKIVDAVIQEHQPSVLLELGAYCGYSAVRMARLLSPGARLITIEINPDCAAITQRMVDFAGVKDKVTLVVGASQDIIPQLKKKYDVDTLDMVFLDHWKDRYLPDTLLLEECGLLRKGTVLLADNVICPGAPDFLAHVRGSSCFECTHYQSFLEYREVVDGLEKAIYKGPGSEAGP
Nicotinamide N-methyltransferase (Homo sapiens), sequence (P40261 whole entry, looked up): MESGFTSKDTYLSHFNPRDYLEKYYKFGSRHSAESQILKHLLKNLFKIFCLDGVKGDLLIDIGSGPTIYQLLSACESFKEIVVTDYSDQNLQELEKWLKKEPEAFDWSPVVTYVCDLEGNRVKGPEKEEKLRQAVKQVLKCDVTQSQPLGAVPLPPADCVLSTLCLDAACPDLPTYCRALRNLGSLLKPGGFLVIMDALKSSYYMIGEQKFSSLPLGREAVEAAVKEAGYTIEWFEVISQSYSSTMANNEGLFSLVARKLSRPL

C[C@H](N)[C@H](O)c1cccc(O)c1
inactive: Potency [1] | Potency [2] | Potency [3] | outcome [4] | Potency [5] | Potency [6]

CC(C)C(=O)c1c(C(C)C)nn2ccccc12
inactive: Potency [1] | Potency [2] | Potency [3] | Potency [7] | Potency [8] | Potency [5] | Potency [6]

C[C@](N)(Cc1ccc(O)cc1)C(=O)O
inactive: Potency [1] | % pathology change, negative = correction [2] 14.7% [at 4.63 µM] | activity change, negative = inhibition [3] 8.94% [at 4.83 µM] | activity change, negative = inhibition [7] 1.65% [at 4.83 µM] | Potency [8] | activity change, negative = viability loss [5] -3.71% [at 4.96 µM] | outcome [6] inactive [at 4.96 µM]

NC(CSCC(=O)O)C(=O)O (stereo unspecified)
inactive: Potency [1] | Potency [2] | Potency [3] | Potency [7]

O=c1[nH]cnc2c1ncn2[C@@H]1O[C@H](CO)[C@@H](O)[C@H]1O
inactive: Potency [1] | Potency [2] | Potency [3] | Potency [7] | Potency [5] | Potency [6]

O=C1NS(=O)(=O)c2ccccc21
inactive: Potency [1] | Potency [2] | Potency [3] | Potency [7]

Nc1ccc(S(=O)(=O)Nc2ccc(Cl)nn2)cc1
inactive: Potency [1] | Potency [2] | Potency [3]

CCCCCCCCCCCCCCCCCCOCC(O)CO (stereo unspecified)
inactive: Potency [1] | Potency [2] | Potency [3] | Potency [7] | Potency [5] | Potency [6]

CN(C)CC[C@@H](c1ccc(Cl)cc1)c1ccccn1
active: Potency [3] 9.52 µM
2.46%: activity change, negative = inhibition [10]
-1.72%: activity [12]
-7.31%: activity [11]
inactive: Potency [1] | Potency [2] | Potency [7] | Potency [8] | Potency [5] | Potency [6]
-1.71%: activity [9]

NS(=O)(=O)c1cc2c(cc1Cl)NC(CSCc1ccccc1)=NS2(=O)=O
inactive: Potency [1] | Potency [2] | Potency [5] | Potency [6]
active: Potency [3] 13.8 µM | Potency [7] 5.49 µM

CC1(C)[C@@H]2CC[C@@]1(C)C(=O)C2
inactive: Potency [1] | Potency [2] | Potency [3] | Potency [7] | Potency [5] | Potency [6]

OCC(O)CN1CCN(c2ccccc2)CC1 (stereo unspecified)
inactive: Potency [1] | Potency [2] | Potency [3] | outcome [4] | Potency [7] | Potency [5] | Potency [6]

COc1ccc2[nH]c(S(=O)Cc3ncc(C)c(OC)c3C)nc2n1 (stereo unspecified)
active: Potency [7] 10.7 µM | Potency [13] 35.5 µM
inactive: Potency [1] | Potency [2] | Potency [3] | Potency [5] | Potency [6]

C[C@@H]1CC[C@@]2(OC1)O[C@H]1C[C@H]3[C@@H]4CC[C@H]5C[C@@H](O)CC[C@]5(C)[C@H]4CC(=O)[C@]3(C)[C@H]1[C@@H]2C
inactive: activity change, negative = inhibition [1] -13.5% [at 3.88 µM] | % pathology change, negative = correction [2] -10% [at 4.63 µM] | activity change, negative = inhibition [3] 8.49% [at 4.83 µM] | activity change, negative = inhibition [4] 37% [at 4.83 µM] | activity change, negative = inhibition [7] 5.2% [at 4.83 µM] | activity change, negative = viability loss [5] -10.8% [at 4.96 µM] | outcome [6] inactive [at 4.96 µM]

CC(C)(C)C(=O)C(Oc1ccc(Cl)cc1)n1ccnc1 (stereo unspecified)
inactive: Potency [1] | Potency [2]
active: Potency [3] 17.4 µM | Potency [7] 2.75 µM

Nc1cc(=O)[nH]c(N)n1
inactive: Potency [1] | Potency [2] | Potency [3] | Potency [7] | Potency [8] | Potency [5] | Potency [6]

Cn1cc[nH]c1=S
inactive: Potency [1] | Potency [2] | Potency [3] | Potency [7] | Potency [5] | Potency [6]

Cc1cc(CC(=O)O)n(C)c1C(=O)c1ccc(Cl)cc1
inactive: Potency [1] | Potency [2] | Potency [3] | Potency [7]

C=Cc1c(C)c2cc3[nH]c(cc4nc(cc5nc(cc1[nH]2)C(C)=C5CCC(=O)O)C(CCC(=O)O)=C4C)c(C)c3C=C
inactive: Potency [1] | Potency [2] | Potency [3] | outcome [4] | Potency [7] | Potency [8]
active: Potency [13] 34.5 µM

OCc1cc(C(O)CNCCCCCCOCCCCc2ccccc2)ccc1O (stereo unspecified)
inactive: Potency [1]

Cc1cc(O)cc2c1O[C@](C)(CCC[C@H](C)CCC[C@H](C)CCCC(C)C)CC2
inactive: Potency [1] | Potency [2] | Potency [3] | Potency [7] | Potency [5] | Potency [6]

O=c1[nH]c(=O)c2[nH]c(=O)[nH]c2[nH]1
inactive: activity change, negative = inhibition [1] -1.24% [at 7.35 µM] | % pathology change, negative = correction [2] 7.44% [at 9.22 µM] | activity change, negative = inhibition [3] 4.14% [at 11.5 µM] | activity change, negative = inhibition [7] 8.18% [at 11.5 µM]

O=C(O)[C@@H]1CSCN1
inactive: Potency [1] | Potency [2] | Potency [3] | outcome [4] | Potency [7] | Potency [5] | Potency [6]

CN(N=O)C(=O)N[C@@H]1[C@@H](O)[C@H](O)[C@@H](CO)O[C@@H]1O
inactive: Potency [1] | Potency [2] | Potency [3] | outcome [4] | Potency [7] | Potency [5] | Potency [6]

C[C@H]1O[C@H](O[C@H]2[C@H](O)[C@@H](O)[C@@H](O[C@H]3[C@H](O)[C@@H](O)[C@H](O)O[C@@H]3CO)O[C@@H]2CO)[C@H](O)[C@@H](O)[C@@H]1N[C@H]1C=C(CO)[C@@H](O)[C@H](O)[C@H]1O
inactive: Potency [1] | Potency [2] | Potency [3] | Potency [7] | Potency [5] | Potency [6]
